Measurements from article PMC11066047.

Tests used:
[1] = biological target: Heat shock protein homolog SSE1 (UniProt P32589); test: cross-link between two proteins; cross-linking mass spectrometry
[2] = biological target: Heat shock protein homolog SSE2 (UniProt P32590); test: as above
[3] = biological target: Isocitrate dehydrogenase [NAD] subunit 1, mitochondrial (UniProt P28834); test: as above
[4] = biological target: Large ribosomal subunit protein eL30 (UniProt P14120); test: as above
[5] = biological target: Small ribosomal subunit protein eS7A (UniProt P26786); test: cross-link between two proteins
[6] = biological target: Large ribosomal subunit protein eL31A (UniProt P0C2H8); test: cross-link between two proteins; cross-linking mass spectrometry
[7] = biological target: Large ribosomal subunit protein eL32 (UniProt P38061); test: as above
[8] = biological target: Ribosome biogenesis protein ALB1 (UniProt P47019); test: as above
Zuotin = Zuotin (UniProt P32527); test: as above
[9] = biological target: Large ribosomal subunit protein eL38 (UniProt P49167); test: as above
[10] = biological target: Large ribosomal subunit protein eL6A (UniProt Q02326); test: as above
[11] = biological target: Large ribosomal subunit protein eL8B (UniProt P29453); test: as above
Sequence of Large ribosomal subunit protein eL8B (P29453 whole entry): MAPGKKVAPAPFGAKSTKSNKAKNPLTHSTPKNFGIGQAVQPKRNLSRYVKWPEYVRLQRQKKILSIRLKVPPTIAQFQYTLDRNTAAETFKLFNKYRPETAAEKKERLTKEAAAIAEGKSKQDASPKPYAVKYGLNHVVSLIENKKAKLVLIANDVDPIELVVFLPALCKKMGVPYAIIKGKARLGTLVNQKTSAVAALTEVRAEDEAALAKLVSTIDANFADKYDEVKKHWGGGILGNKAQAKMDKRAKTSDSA

Pescadillo homolog = Pescadillo homolog (UniProt P53261); test: as above
Sequence of Pescadillo homolog (P53261 whole entry): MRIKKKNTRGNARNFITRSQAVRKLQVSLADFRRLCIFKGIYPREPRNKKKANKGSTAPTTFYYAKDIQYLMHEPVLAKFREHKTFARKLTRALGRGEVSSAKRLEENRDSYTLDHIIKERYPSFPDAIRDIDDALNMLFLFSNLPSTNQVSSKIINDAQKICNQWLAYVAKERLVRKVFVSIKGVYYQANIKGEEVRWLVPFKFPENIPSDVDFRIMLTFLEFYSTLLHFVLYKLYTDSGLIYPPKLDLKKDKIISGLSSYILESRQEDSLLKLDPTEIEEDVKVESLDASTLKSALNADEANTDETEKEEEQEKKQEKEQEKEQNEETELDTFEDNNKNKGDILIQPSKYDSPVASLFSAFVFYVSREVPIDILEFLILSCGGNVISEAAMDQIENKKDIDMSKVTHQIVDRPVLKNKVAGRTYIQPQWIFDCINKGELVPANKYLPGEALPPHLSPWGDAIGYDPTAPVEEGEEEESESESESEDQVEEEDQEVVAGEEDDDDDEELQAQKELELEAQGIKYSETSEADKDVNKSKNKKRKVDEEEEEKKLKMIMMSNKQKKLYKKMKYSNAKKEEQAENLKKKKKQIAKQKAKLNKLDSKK

[12] = biological target: Proteasome-interacting protein CIC1 (UniProt P38779); test: as above
Sequence of Proteasome-interacting protein CIC1 (P38779 whole entry): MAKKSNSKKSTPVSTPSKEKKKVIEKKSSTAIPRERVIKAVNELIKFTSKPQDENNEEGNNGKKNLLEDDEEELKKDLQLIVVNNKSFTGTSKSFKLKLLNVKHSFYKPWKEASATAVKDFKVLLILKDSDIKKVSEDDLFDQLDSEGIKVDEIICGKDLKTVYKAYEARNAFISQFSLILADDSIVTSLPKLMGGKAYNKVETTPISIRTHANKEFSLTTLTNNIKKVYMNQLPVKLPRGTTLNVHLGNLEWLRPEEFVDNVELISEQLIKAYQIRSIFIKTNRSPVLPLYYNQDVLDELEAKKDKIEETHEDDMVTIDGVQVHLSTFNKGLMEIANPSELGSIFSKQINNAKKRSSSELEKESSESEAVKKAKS

[13] = biological target: Large ribosomal subunit protein uL13B (UniProt P26785); test: as above
[14] = biological target: Large ribosomal subunit protein uL4A (UniProt P10664); test: as above
[15] = biological target: Large ribosomal subunit protein uL4B (UniProt P49626); test: as above
[16] = biological target: Mitochondrial import inner membrane translocase subunit TIM14 (UniProt Q07914); test: as above
[17] = biological target: NET1-associated nuclear protein 1 (UniProt Q02931); test: cross-link between two proteins
[18] = biological target: Nucleolar complex protein 14 (UniProt Q99207); test: cross-link between two proteins
[19] = biological target: Ribosomal RNA-processing protein 12 (UniProt Q12754); test: cross-link between two proteins
Nucleolar protein 56 = Nucleolar protein 56 (UniProt Q12460); test: cross-link between two proteins
Nucleolar protein 58 = Nucleolar protein 58 (UniProt Q12499); test: cross-link between two proteins; cross-linking mass spectrometry
Prohibitin-2 = Prohibitin-2 (UniProt P50085); test: as above
[20] = biological target: Small ribosomal subunit protein uS5 (UniProt P25443); test: as above
Sequence of Small ribosomal subunit protein uS5 (P25443 whole entry): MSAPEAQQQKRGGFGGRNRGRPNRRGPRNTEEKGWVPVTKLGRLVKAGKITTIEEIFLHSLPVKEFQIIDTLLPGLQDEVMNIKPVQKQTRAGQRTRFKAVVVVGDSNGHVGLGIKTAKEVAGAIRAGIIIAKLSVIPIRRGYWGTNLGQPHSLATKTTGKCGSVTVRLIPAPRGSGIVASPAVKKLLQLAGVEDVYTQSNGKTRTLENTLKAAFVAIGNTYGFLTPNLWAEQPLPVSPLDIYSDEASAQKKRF

[21] = biological target: U3 small nucleolar RNA-associated protein 15 (UniProt Q04305); test: as above
Sequence of U3 small nucleolar RNA-associated protein 15 (Q04305 whole entry): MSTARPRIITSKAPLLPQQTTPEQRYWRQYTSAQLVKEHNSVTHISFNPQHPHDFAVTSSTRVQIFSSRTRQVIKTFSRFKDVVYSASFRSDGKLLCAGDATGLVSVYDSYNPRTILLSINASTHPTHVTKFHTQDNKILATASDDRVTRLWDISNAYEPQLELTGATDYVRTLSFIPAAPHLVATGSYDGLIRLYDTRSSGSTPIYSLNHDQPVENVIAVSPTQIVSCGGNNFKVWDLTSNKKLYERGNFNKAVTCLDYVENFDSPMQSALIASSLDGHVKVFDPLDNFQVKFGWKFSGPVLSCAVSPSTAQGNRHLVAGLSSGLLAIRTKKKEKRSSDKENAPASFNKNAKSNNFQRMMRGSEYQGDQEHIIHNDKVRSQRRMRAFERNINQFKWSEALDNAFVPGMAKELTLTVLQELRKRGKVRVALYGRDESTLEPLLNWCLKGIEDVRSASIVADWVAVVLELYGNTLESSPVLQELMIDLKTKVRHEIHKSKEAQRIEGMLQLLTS

[22] = biological target: Proteasome subunit alpha type-2 (UniProt P23639); test: as above
Sequence of Proteasome subunit alpha type-2 (P23639 whole entry): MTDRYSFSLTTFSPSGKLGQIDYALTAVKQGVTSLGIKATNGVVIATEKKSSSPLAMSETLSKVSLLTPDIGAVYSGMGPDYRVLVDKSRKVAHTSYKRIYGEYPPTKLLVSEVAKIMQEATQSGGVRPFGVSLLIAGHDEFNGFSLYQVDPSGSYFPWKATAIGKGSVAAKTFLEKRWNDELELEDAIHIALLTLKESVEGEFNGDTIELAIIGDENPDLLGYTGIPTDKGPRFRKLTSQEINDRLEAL

[23] = biological target: Proteasome subunit beta type-3 (UniProt P25451); test: as above
[24] = biological target: U3 small nucleolar RNA-associated protein 12 (UniProt Q12220); test: as above
Sequence of U3 small nucleolar RNA-associated protein 12 (Q12220 whole entry): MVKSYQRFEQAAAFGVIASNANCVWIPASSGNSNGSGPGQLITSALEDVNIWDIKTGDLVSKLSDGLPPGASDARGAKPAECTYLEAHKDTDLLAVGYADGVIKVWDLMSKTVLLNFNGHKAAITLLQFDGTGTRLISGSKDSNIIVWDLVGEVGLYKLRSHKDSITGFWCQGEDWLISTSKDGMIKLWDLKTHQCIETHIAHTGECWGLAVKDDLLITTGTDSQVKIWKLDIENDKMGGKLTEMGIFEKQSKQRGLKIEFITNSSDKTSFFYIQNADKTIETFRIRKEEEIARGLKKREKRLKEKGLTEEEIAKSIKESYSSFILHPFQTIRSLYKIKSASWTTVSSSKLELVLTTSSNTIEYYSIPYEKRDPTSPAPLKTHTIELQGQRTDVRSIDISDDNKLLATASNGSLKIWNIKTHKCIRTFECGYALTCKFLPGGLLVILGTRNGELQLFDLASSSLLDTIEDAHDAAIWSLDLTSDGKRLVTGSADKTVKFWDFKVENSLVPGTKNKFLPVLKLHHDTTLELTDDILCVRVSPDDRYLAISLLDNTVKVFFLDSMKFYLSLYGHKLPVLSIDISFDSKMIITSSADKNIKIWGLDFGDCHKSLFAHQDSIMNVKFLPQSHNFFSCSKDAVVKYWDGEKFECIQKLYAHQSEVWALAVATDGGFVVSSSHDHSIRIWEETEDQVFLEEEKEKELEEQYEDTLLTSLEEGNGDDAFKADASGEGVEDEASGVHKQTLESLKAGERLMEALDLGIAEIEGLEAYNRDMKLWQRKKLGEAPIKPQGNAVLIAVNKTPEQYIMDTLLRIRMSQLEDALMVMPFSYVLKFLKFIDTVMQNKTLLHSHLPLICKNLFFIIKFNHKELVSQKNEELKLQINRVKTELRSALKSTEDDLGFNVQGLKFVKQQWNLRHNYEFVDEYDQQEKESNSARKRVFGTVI

[25] = biological target: U3 small nucleolar RNA-associated protein 22 (UniProt P53254); test: cross-link between two proteins
[26] = biological target: Small ribosomal subunit protein eS12 (UniProt P48589); test: cross-link between two proteins; cross-linking mass spectrometry
[27] = biological target: Small ribosomal subunit protein RACK1 (UniProt P38011); test: as above
[28] = biological target: Small ribosomal subunit protein uS10 (UniProt P38701); test: as above
[29] = biological target: Proteasome subunit alpha type-3 (UniProt P23638); test: as above
[30] = biological target: U3 small nucleolar RNA-associated protein 21 (UniProt Q06078); test: cross-link between two proteins
[31] = biological target: Proteasome subunit alpha type-6 (UniProt P40302); test: cross-link between two proteins; cross-linking mass spectrometry
[32] = biological target: Succinate--CoA ligase [ADP-forming] subunit alpha, mitochondrial (UniProt P53598); test: as above
[33] = biological target: Ribosome biogenesis protein MAK21 (UniProt Q12176); test: as above
Sequence of Ribosome biogenesis protein MAK21 (Q12176 whole entry): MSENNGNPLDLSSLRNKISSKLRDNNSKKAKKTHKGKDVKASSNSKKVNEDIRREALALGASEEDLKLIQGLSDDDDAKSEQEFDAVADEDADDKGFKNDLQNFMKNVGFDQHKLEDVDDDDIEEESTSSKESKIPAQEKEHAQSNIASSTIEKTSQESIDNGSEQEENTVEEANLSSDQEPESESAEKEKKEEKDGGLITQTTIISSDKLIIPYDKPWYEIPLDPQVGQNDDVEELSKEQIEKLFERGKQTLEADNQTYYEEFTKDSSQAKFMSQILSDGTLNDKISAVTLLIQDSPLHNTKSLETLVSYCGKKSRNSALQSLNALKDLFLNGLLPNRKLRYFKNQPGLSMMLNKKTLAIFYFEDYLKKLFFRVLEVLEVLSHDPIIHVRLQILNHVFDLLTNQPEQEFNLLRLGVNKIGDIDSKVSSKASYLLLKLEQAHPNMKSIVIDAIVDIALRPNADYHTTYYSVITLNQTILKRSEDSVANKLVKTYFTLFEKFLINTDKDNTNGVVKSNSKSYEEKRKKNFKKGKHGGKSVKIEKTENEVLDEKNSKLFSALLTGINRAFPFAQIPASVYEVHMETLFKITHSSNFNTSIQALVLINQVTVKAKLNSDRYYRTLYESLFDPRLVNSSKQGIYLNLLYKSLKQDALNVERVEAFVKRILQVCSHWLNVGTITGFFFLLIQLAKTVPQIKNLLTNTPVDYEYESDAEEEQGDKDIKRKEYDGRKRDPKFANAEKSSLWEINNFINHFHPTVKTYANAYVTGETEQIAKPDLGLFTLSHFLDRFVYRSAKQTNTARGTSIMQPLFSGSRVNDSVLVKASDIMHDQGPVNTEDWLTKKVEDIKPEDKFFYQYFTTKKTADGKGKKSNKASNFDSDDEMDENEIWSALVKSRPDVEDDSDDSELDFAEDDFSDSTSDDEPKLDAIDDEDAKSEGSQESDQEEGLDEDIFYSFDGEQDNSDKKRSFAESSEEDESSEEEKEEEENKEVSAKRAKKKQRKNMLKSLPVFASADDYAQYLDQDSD

[34] = biological target: Ribosome biogenesis protein YTM1 (UniProt Q12024); test: as above
[35] = biological target: rRNA-processing protein FCF2 (UniProt Q12035); test: cross-link between two proteins
[36] = biological target: Small ribosomal subunit protein eS25A (UniProt Q3E792); test: cross-link between two proteins; cross-linking mass spectrometry
[37] = biological target: Small ribosomal subunit protein eS28A (UniProt Q3E7X9); test: cross-link between two proteins
Sequence of Small ribosomal subunit protein eS28A (Q3E7X9 whole entry): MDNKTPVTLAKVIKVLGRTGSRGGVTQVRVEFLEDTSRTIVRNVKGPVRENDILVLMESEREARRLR

[38] = biological target: U3 small nucleolar RNA-associated protein 16 (UniProt Q08492); test: cross-link between two proteins
[39] = biological target: Small ribosomal subunit protein uS7 (UniProt P26783); test: cross-link between two proteins; cross-linking mass spectrometry
[40] = biological target: U3 small nucleolar RNA-associated protein MPP10 (UniProt P47083); test: cross-link between two proteins
[41] = biological target: Protein transport protein SBH2 (UniProt P52871); test: cross-link between two proteins; cross-linking mass spectrometry
[42] = biological target: Ubiquitin-like protein MDY2 (UniProt Q12285); test: as above
[43] = biological target: Ribosome biogenesis protein BMS1 (UniProt Q08965); test: cross-link between two proteins
[44] = biological target: Small ribosomal subunit protein uS11B (UniProt P39516); test: cross-link between two proteins; cross-linking mass spectrometry
RuvB-like protein 2 = RuvB-like protein 2 (UniProt Q12464); test: as above

Sequence of Heat shock protein SSA1, P10591 (P10591 whole entry): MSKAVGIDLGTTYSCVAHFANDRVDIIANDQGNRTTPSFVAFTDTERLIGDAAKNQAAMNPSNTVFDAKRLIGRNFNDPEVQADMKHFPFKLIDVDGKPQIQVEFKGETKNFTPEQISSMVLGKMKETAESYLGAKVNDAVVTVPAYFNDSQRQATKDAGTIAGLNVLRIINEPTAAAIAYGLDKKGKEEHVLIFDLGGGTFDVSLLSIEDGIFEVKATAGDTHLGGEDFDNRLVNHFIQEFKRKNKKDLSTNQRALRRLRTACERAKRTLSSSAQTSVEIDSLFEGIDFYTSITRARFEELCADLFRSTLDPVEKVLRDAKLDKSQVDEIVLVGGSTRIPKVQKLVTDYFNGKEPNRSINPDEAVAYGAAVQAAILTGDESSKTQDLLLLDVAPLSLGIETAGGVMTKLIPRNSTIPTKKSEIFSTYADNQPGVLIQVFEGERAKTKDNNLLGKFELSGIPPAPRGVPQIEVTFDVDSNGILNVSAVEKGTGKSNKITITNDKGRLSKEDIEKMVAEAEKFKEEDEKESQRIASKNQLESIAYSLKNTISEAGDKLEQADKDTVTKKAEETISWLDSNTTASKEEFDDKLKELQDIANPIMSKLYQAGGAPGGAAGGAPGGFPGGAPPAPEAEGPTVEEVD

Substance: Heat shock protein SSA1, P10591
- listed as a hit [1]: yes
- listed as a hit [2]: yes

Substance: Isocitrate dehydrogenase [NAD] subunit 2, mitochondrial, P28241
- listed as a hit [3]: yes

Substance: Small ribosomal subunit protein uS15, P05756
- listed as a hit [4]: yes
- listed as a hit [5]: yes

Substance: Large ribosomal subunit protein uL22A, P05740
- listed as a hit [6]: yes
- listed as a hit [7]: yes
- listed as a hit [8]: yes
- listed as a hit (Zuotin): yes

Substance: Large ribosomal subunit protein eL22A, P05749
- listed as a hit [9]: yes

Substance: Large ribosomal subunit protein eL32, P38061
- listed as a hit [10]: yes

Substance: Large ribosomal subunit protein eL8A, P17076
- listed as a hit [11]: yes
- listed as a hit (Pescadillo homolog): yes
- listed as a hit [12]: yes

Substance: Large ribosomal subunit protein eL27A, P0C2H6
- listed as a hit [11]: yes

Substance: Large ribosomal subunit protein uL3, P14126
- listed as a hit [13]: yes

Substance: Large ribosomal subunit protein uL30A, P05737
- listed as a hit [14]: yes
- listed as a hit [15]: yes

Substance: Mitochondrial import inner membrane translocase subunit TIM16, P42949
- listed as a hit [16]: yes

Substance: U3 small nucleolar RNA-associated protein 8, P53276
- listed as a hit [17]: yes

Substance: U3 small nucleolar RNA-associated protein 10, P42945
- listed as a hit [17]: yes

Substance: Essential nuclear protein 1, P38333
- listed as a hit [18]: yes
- listed as a hit [19]: yes

Substance: rRNA 2'-O-methyltransferase fibrillarin, P15646
- listed as a hit (Nucleolar protein 56): yes
- listed as a hit (Nucleolar protein 58): yes

Substance: Large ribosomal subunit protein eL8B, P29453
- listed as a hit (Pescadillo homolog): yes
- listed as a hit [12]: yes

Substance: Prohibitin-1, P40961
- listed as a hit (Prohibitin-2): yes

Substance: Small ribosomal subunit protein eS21A, P0C0V8
- listed as a hit [20]: yes

Substance: U3 small nucleolar RNA-associated protein 5, Q04177
- listed as a hit [21]: yes

Substance: Proteasome subunit alpha type-3, P23638
- listed as a hit [22]: yes
- listed as a hit [23]: yes

Substance: U3 small nucleolar RNA-associated protein 13, Q05946
- listed as a hit [24]: yes

Substance: Ribosomal RNA-processing protein 7, P25368
- listed as a hit [25]: yes

Substance: U3 small nucleolar RNA-associated protein 21, Q06078
- listed as a hit [24]: yes

Substance: Ubiquitin-ribosomal protein eS31 fusion protein, P05759
- listed as a hit [26]: yes

Substance: Small ribosomal subunit protein uS3, P05750
- listed as a hit [27]: yes
- listed as a hit [28]: yes
- listed as a hit [20]: yes

Substance: Proteasome subunit beta type-4, P22141
- listed as a hit [29]: yes
- listed as a hit [23]: yes

Substance: Periodic tryptophan protein 2, P25635
- listed as a hit [30]: yes

Substance: Probable proteasome subunit alpha type-7, P21242
- listed as a hit [31]: yes

Substance: Succinate--CoA ligase [ADP-forming] subunit beta, mitochondrial, P53312
- listed as a hit [32]: yes

Substance: rRNA biogenesis protein RRP5, Q05022
- listed as a hit [33]: yes

Substance: Nucleolar complex protein 2, P39744
- listed as a hit [33]: yes

Substance: Pescadillo homolog, P53261
- listed as a hit [34]: yes

Substance: U3 small nucleolar RNA-associated protein 6, Q02354
- listed as a hit [35]: yes

Substance: Small ribosomal subunit protein uS7, P26783
- listed as a hit [36]: yes
- listed as a hit [37]: yes

Substance: Nucleolar complex protein 4, Q06512
- listed as a hit [38]: yes

Substance: Ribosome biogenesis protein ERB1, Q04660
- listed as a hit [34]: yes

Substance: Small ribosomal subunit protein eS28B, P0C0X0
- listed as a hit [39]: yes

Substance: U3 small nucleolar ribonucleoprotein protein IMP3, P32899
- listed as a hit [40]: yes

Substance: NET1-associated nuclear protein 1, Q02931
- listed as a hit [21]: yes

Substance: Proteasome subunit alpha type-1, P21243
- listed as a hit [22]: yes

Substance: Sec sixty-one protein homolog, P38353
- listed as a hit [41]: yes

Substance: Golgi to ER traffic protein 4, Q12125
- listed as a hit [42]: yes

Substance: rRNA processing protein RCL1, Q08096
- listed as a hit [43]: yes

Substance: Small ribosomal subunit protein eS1B, P23248
- listed as a hit [44]: yes

Substance: Small ribosomal subunit protein eS26A, P39938
- listed as a hit [37]: yes

Substance: RuvB-like protein 1, Q03940
- listed as a hit (RuvB-like protein 2): yes
